± gives the standard deviation.
Tested on: MILI (PIWIL2) piRISC loaded with L1MC piRNA (26 nt)
Assay: pre-steady-state target cleavage rate (min^-1); guide: L1MC piRNA 5'p-UAACUAAAUACUAUGCAAGCUGUAGG; MIWI and MILI are mouse PIWI proteins and EfPiwi is from a freshwater sponge; tags in brackets are library labels; higher = faster piRNA-guided slicing of the target
Details: auxiliary factor: 500 nM mouse GTSF1
How it was run: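 The pre-steady-state cleavage rate was obtained by Cleave-'n-Seq with a burst-and-steady-state fit. A transcribed, DNA-blocked target RNA library (0.1 nM) was mixed with 1 nM active affinity-purified piRISC carrying one synthetic guide, with or without 500 nM GTSF1 partner protein, in HEPES–potassium acetate buffer at 33 °C for 0–8 or 0–960 min. Uncleaved targets were sequenced and normalised to depth and to weakly complementary targets, with three trials pooled and k3 capped at 0.0001 min^-1.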

Point of comparison: UCCUGGAUGUCGUUGCAUAGUGUUUAGUUA, “pre-steady-state target cleavage rate” value 0.0461 ± 0.01. Against it:
- UCCUGGAUCAGCUUGCAAAGUAUUUACUUA — higher, 0.0828 ± 0.013
- UCCUGGAUGUCGUUGCAUAGUAUAAAGUUA — within error, 0.0728 ± 0.018
- UCCUGGAUCUCGUUGCAUAGUAUUUAGUAA — higher, 0.114 ± 0.018
- UCCUCCUACAUCUUGCAUAGUAUUUAGUUA — higher, 0.277 ± 0.02
- UCCUGGAUGUCGAAGCAUAGUAUUUUGUUA — lower, 0.0221 ± 0.0061
- UCCUGGAUGUCGAAGCAUAGUAUUUUAGUUA — within error, 0.0433 ± 0.01
- UCCUGCUACAGCUUGCAUAGAUAUUUAGUUA — lower, 0.0121 ± 0.005
- UCCUGGAUGUCGAUGCAUAGUUUUUAGUUA — lower, 0.0108 ± 0.0042
- UCCUGGAUGUCCUUGCAUAGAUAUUUAGUUA — lower, 0.00754 ± 0.004
- UCCUGGAUGUGCAUGCAUAGUAUUUUGUUA — higher, 0.0798 ± 0.018
- UCCUGGAUGUCGAAGCAUAGUAUCUAGUUA — lower, 0.0263 ± 0.0077
- UCCUGGAUGUCGAAGCAUAGUGUUUAGUUA — lower, 0.0115 ± 0.0044
- UCCUGGAUCACGUUGCAUAGUAUUUAGUAA — higher, 0.18 ± 0.024
- UCCUGGAUCAGCUUGGUAAGUAUUUAGUUA — within error, 0.0316 ± 0.0076

Same assay, conditions: auxiliary factor: none (no GTSF1)

Point of comparison: UCCUCCUACAUCUUGCAUAGUAUUUAGUUA, “pre-steady-state target cleavage rate” value 0.00791 ± 0.0022. Against it:
- UCCUGGAUGUGCUUGCUUAGUAUUUAGUUA — within error, 0.0114 ± 0.0031
- UCCUGGAUGUCGUUGCAUAGUAUAUUAGUUA — within error, 0.00754 ± 0.0028
- UCCUGGAUGUGCAUGGAUAGUAUUUAGUUA — within error, 0.0094 ± 0.0023
- UCCUGGAUCAGCUUGCAUUGUUUUUAGUUA — within error, 0.00431 ± 0.0023
- UCCUGCUACAGCUUUCAUAGUAUUUAGUUA — within error, 0.00503 ± 0.0022
- UCCUGGAUGUGCUUGCUAAGUAUUUAGUUA — within error, 0.00546 ± 0.0023
- UCCUGGAACAGCUUGCGUAGUAUUUAGUUA — within error, 0.00716 ± 0.0018
- UCCUGGAUGUCCUUGGAUAGUUUUUAGUUA — within error, 0.00344 ± 0.0027
- UCCUGGAUGUGCUUGCAUUGUUUUUAGUUA — within error, 0.00335 ± 0.0032
- UCCUGGUACAGCAUGCAUAGUAUUUUGUUA — within error, 0.00364 ± 0.0034
- UCCUGGAUGUGCUUGCAAGUAUUUAGUUA — within error, 0.00503 ± 0.0024
- UCCUGCUACAGCUUACAUAGUAUUUAGUUA — within error, 0.00609 ± 0.0025
- UCCUGGAUGUCGUUGCAUAGUAUUUCAGUUA — within error, 0.00397 ± 0.0033
- UCCUGGAUGUGGAUGCAUAGUAUUUAGUAA — within error, 0.00471 ± 0.003
- UCCUGGUACAGCUACGAUAGUAUUUAGUUA — within error, 0.00343 ± 0.0026
- UCCUGGAUGUGCUUGGAUAGUUUUUAGUUA — within error, 0.00414 ± 0.0024
- UCCUGGAUGUCCUUGCAUAGUAUAUAGUUA — within error, 0.00505 ± 0.0026
- UCCUGGAUGAGCUUGCAUAGAUUUUAGUUA — within error, 0.00304 ± 0.0029
- UCCUGGAUGUCCUAGCAUAGUAUAUAGUUA — within error, 0.00315 ± 0.0027
- UCCUGGAUGUCGAUGGCAUAGUAUUUAGUUA — within error, 0.00792 ± 0.003
- UCCUGGAUGUCGAUGCAUAGUAUUUAGUCA — within error, 0.00347 ± 0.0027
- UCCUGGAUCAGCUUGCAAUGUAUUUAGUAA — within error, 0.00611 ± 0.0022
- UCCUGGUACAGCUUGCAUAGAUAUUUAGUUA — within error, 0.00568 ± 0.0026
- UCCUGGAUGACCUUGCAUACUAUUUAGUUA — within error, 0.00358 ± 0.0034
- UCCUGGAUCAGCUUGCAAAGUAUUUACUUA — within error, 0.00392 ± 0.0024
- UCCUGGAUGUCGUUGCAUAGUAUAAAGUUA — within error, 0.00407 ± 0.0022
- UCCUGGAUCUCGUUGCAUAGUAUUUAGUAA — lower, 0.003 ± 0.0027
- UCCUGGAUGUCGAAGCAUAGUAUUUUGUUA — lower, 0.00241 ± 0.0023
- UCCUGGAUGUCGAAGCAUAGUAUUUUAGUUA — within error, 0.00324 ± 0.0028
- UCCUGCUACAGCUUGCAUAGAUAUUUAGUUA — within error, 0.00419 ± 0.0019
- UCCUGGAUGUCGUUGCAUAGUGUUUAGUUA — within error, 0.00452 ± 0.0029
- UCCUGGAUGUCGAUGCAUAGUUUUUAGUUA — within error, 0.0052 ± 0.002
- UCCUGGAUGUCCUUGCAUAGAUAUUUAGUUA — within error, 0.00426 ± 0.0023
- UCCUGGAUGUGCAUGCAUAGUAUUUUGUUA — within error, 0.00327 ± 0.0032
- UCCUGGAUGUCGAAGCAUAGUAUCUAGUUA — within error, 0.00418 ± 0.0019
- UCCUGGAUGUCGAAGCAUAGUGUUUAGUUA — within error, 0.00454 ± 0.0019
- UCCUGGAUCACGUUGCAUAGUAUUUAGUAA — within error, 0.00365 ± 0.0029
- UCCUGGAUCAGCUUGGUAAGUAUUUAGUUA — within error, 0.00588 ± 0.0023

From the supplement of paper PMC10338343
